Test results published in PubChem BioAssay (NCI).
Compounds without any hit were thinned out: in the full panel of roughly 79,000, 15% have a hit. No stated cut-off is given here; in the data, active means growth inhibition above about 70%; inactive means the rest.

Legend:
[1] = NCI Yeast Anticancer Drug Screen. Data for the rad50 strain (AID 155);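 further: 0% = growth of vehicle-only cultures of the same strain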; conditions: S. cerevisiae rad50 strain growth inhibition; at 50.0 µM; stronger effect = higher value
Method in brief: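 Compounds were tested on a yeast strain with an engineered DNA damage repair alteration; the reported value is growth inhibition normalised to vehicle treatment.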

[2] = NCI Yeast Anticancer Drug Screen. Data for the mec2-1 strain (AID 157); conditions: S. cerevisiae mec2-1 strain, at 50.0 µM, stronger effect = higher value
Method in brief: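 Cells of the genetically defined mec2-1 yeast strain are incubated with test compound. Inhibition of growth is calculated against vehicle-treated controls.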

[3] = NCI Yeast Anticancer Drug Screen. Data for the sgs1 mgt1 strain (AID 161);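 further: 0% = growth of cultures given vehicle only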; conditions: S. cerevisiae sgs1 mgt1 strain, at 50.0 µM, stronger effect = higher value
Method in brief: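 Genetically altered yeast, compound exposure, growth inhibition relative to vehicle.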

[4] = NCI Yeast Anticancer Drug Screen. Data for the cln2 rad14 strain (AID 165);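 further: 0% = growth equal to vehicle treated cultures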; conditions: S. cerevisiae cln2 rad14 strain, at 50.0 µM, stronger effect = higher value
Method in brief: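 The screen exposed genetically defined yeast (cln2 rad14) to test compounds and scored growth inhibition relative to vehicle-treated controls.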

[5] = NCI Yeast Anticancer Drug Screen. Data for the bub3 strain (AID 167); conditions: S. cerevisiae bub3 mutant strain, at 50.0 µM, stronger effect = higher value
Method in brief: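 Growth of a checkpoint-deficient yeast mutant is measured after compound exposure. Values represent inhibition relative to vehicle.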

[6] = NCI Yeast Anticancer Drug Screen. Data for the mlh1 rad18 strain (AID 175); conditions: S. cerevisiae mlh1 rad18 strain growth inhibition; at 50.0 µM; stronger effect = higher value
Method in brief: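 Compound-treated yeast growth, normalised to vehicle controls. Strain bears defined DNA repair mutations.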

Measured: growth inhibition

COC(=O)c1nc(N)nc(C(=O)OC)c1C(=O)C(C)C
inactive: [1] 5.4% | [2] -10.7% | [3] -24.9% | [4] -13.4% | [5] -29% | [6] -1%

COC(=O)c1nnn(-c2cccc(Cl)c2)c1C(=O)c1ccc(Cl)c(Cl)c1
inactive: [1] -6.55% | [2] 5.55% | [3] 7.5% | [4] -5.25% | [5] -8.9% | [6] 11.8%

OC1CCOc2ccccc21 (configuration not stated)
inactive: [1] -29.8% | [2] 10.1% | [3] -11.1% | [4] 10.2% | [5] -14.8% | [6] -6.3%

COc1cc(N(Cc2ccc3oc(=O)c(-c4ccccc4)nc3c2)Cc2ccc3oc(=O)c(-c4ccccc4)nc3c2)cc(OC)c1OC
inactive: [1] 29.6% | [2] -2.45% | [3] 13.5% | [4] -35.1% | [5] 15% | [6] 9.15%

CCN(CC)CCOC(NC(C)=O)(c1ccccc1)c1ccccc1
inactive: [1] 3.5% | [2] -9.55% | [3] 9.85% | [4] 1.55% | [5] 14.8% | [6] 20%

CC1=C(C(=O)Nc2ccccc2C)C(c2ccc(Cl)cc2)C(C(=O)Nc2ccccc2C)=C(C)N1
inactive: [1] -3.3% | [2] 2.6% | [3] -5.2% | [4] 14.4% | [5] -8% | [6] 0%

COC(=O)C(Nc1ccc(OC)cc1)c1ccccc1 (configuration not stated)
inactive: [1] -3.85% | [2] -1.35% | [3] -8.6% | [4] -21.6% | [5] 4% | [6] -13.6%

CNC(=O)CCC(=O)O
inactive: [1] -7.25% | [2] -20.2% | [3] -7.5% | [4] -2.7% | [5] -23.4% | [6] -8.45%

c1ccc(Oc2ccc(-c3ccccc3)cc2)cc1
inactive: [1] -28.9% | [2] -52.9% | [3] 1.8% | [4] -7.85% | [5] -8.55% | [6] -31.3%

CCC(=O)NC(OCC1(CC)COC1)(C(F)(F)F)C(F)(F)F
inactive: [1] -8.6% | [2] -10.8% | [3] -37.1% | [4] 2.75% | [5] -11.5% | [6] -13.2%

CC(=O)NC(C)NC(C)=O
inactive: [1] -11.8% | [2] -9.95% | [3] -13.8% | [4] -86.5% | [5] 7.25% | [6] -5.35%

COc1cc(NC(C)=O)c2[nH]c3c(C)cc(NC(C)=O)c(C)c3c2c1
inactive: [1] -25.6% | [2] -55.1% | [3] -67.2% | [4] -34.5% | [5] -27.6% | [6] -56.7%

OCCN(CCO)c1ccc2c(c1)Cc1cc(Br)ccc1-2
inactive: [1] 1.25% | [2] 6% | [3] -4.35% | [4] -2.7% | [5] 22.5% | [6] 5.15%

N=C1N=C(N)c2cc3c(cc21)SCCSCCCSCCS3
inactive: [1] 6.05% | [2] 1.95% | [3] 2.6% | [4] 9.15% | [5] 4.2% | [6] 30.4%

NC(CS)C(=O)NCCNCCNc1ccc(NCCNCCNC(=O)C(N)CS)c2c1C(=O)c1c(O)ccc(O)c1C2=O (configuration not stated)
inactive: [1] -30.4% | [2] -12.4% | [3] 2.1% | [4] -0.85% | [5] -10.5% | [6] -12.7%

Cn1cnc(N)c(N=O)c1=O
inactive: [1] -0.1% | [2] 8.65% | [3] 10.1% | [4] 18.7% | [5] -9.75% | [6] 6%

CC(=O)C(C)C(=O)N1C(=O)N(C)C2(C)N(C)C(=O)NC12C (configuration not stated)
inactive: [1] 2.05% | [2] -45.3% | [3] -24.3% | [4] 8.4% | [5] -5.8% | [6] 7.3%

COc1ccc(/C(=N/NS(=O)(=O)c2ccc([N+](=O)[O-])cc2)C2COC(=O)C2)cc1OC (configuration not stated)
inactive: [1] 6.15% | [2] -9% | [3] 3.25% | [4] -13.4% | [5] 14% | [6] 2.25%

CC1(C)CN(CCO)C(C)(C)CN1
inactive: [1] 30.6% | [2] 16.3% | [3] 14.9% | [4] 15.8% | [5] -19.8% | [6] 2.5%

CC(C=O)C1CCCCC1 (configuration not stated)
inactive: [1] 9.15% | [2] 10.1% | [3] 0.6% | [4] 7.4% | [5] 8.95% | [6] 5.6%

CNC(=O)Sc1ccc(C)c([N+](C)(C)C)c1
inactive: [1] 10.1% | [2] 5.6% | [3] 9% | [4] -9.6% | [5] 18.1% | [6] 18.5%

COc1ccccc1NC(=O)CC(=O)n1nc(C)c(N=Nc2ccccc2C(=O)O)c1C
inactive: [1] -12.6% | [2] -25.3% | [3] -17.6% | [4] -14.9% | [5] -15.8% | [6] -9.5%

CC(C)(C)C1CCC2c3c([nH]c4ccccc34)C3C(=O)N(c4ccc(C#N)cc4)C(=O)C3C2C1 (configuration not stated)
inactive: [1] 53.3% | [2] 50.2% | [3] 54.9% | [4] 16.9% | [5] 38.6% | [6] 38.8%

C(=C/c1ccc2c(c1)OCO2)/c1ccccc1
inactive: [1] -16.1% | [2] 10.3% | [3] 12.2% | [4] -2.85% | [5] 11% | [6] 2.9%

CC(=O)Nc1nc(Cl)c2ncn(C3CCCO3)c2n1 (configuration not stated)
inactive: [1] -13% | [2] -4% | [3] -9.35% | [4] -33.5% | [5] 0.6% | [6] 2.25%

CCOC(=O)CNC(=O)NC
inactive: [1] 1.25% | [2] 8.15% | [3] -6.75% | [4] -11.7% | [5] -6.25% | [6] 38%

C/C(CCC(=O)O)=N\NC(=O)COc1ccc(Cl)cc1Cl
inactive: [1] 31.4% | [2] -0.15% | [3] 18.6% | [4] 12.1% | [5] 14.8% | [6] 13.8%

COc1cc2c(cc1Oc1c(O)c(OC)cc3c1C(C)N(C)CC3)C(C)N(C)CC2 (configuration not stated)
inactive: [1] 37.5% | [2] -8.1% | [3] 2.4% | [4] 0.8% | [5] 2.5% | [6] 14.9%

CCC1OC(=O)CC(O)C(C)C(OC2OC(C)CC(N(C)C)C2O)C(CC=O)CC(C)C(=O)/C=C/C2(C)OC2C1C (configuration not stated)
inactive: [1] -6.9% | [2] -7.55% | [3] -11.3% | [4] -1.55% | [5] -14% | [6] 1.8%

Brc1ccc2c[n+]3ccccc3cc2c1
inactive: [1] 11.9% | [2] 7.35% | [3] 12% | [4] -31.9% | [5] 24.2% | [6] 9.4%

CN(C)N=Nc1c(Cl)cccc1Cl
inactive: [1] 3.35% | [2] 26.7% | [3] -6.6% | [4] -13% | [5] 2.35% | [6] 7.75%

O=C(O)c1cccc(C(=O)c2ccccc2)c1
inactive: [1] 5.55% | [2] 6.15% | [3] 20.4% | [4] 4.4% | [5] -11.7% | [6] 0.7%

CCOC1(OCC)C(=O)N(c2ccc(Cl)c(Cl)c2)C(=O)N1c1ccc(Cl)c(Cl)c1
inactive: [1] 39.2% | [2] 1.4% | [3] -5.6% | [4] 7.5% | [5] -3.65% | [6] -0.45%

O=C1c2ccccc2C(=O)c2c(O)c(Cc3ccccc3)cc(O)c21
inactive: [1] 4.75% | [2] 11.9% | [3] 2.2% | [4] 14.5% | [5] 10.2% | [6] 4%

CC(=O)Nc1ccc(OCCCc2ccccc2)c([N+](=O)[O-])c1
inactive: [1] -7.2% | [2] 43.6% | [3] 23.5% | [4] -20.7% | [5] 20.4% | [6] -2.65%

CCOC(=O)CC[Si](CC)(CC)CC
inactive: [1] 0.25% | [2] -13.8% | [3] 1.7% | [4] -28.5% | [5] -15.3% | [6] -1.45%

O=C(Cn1c(=O)oc2ccc(C(=O)c3ccc(F)cc3)cc21)c1ccc([N+](=O)[O-])cc1
inactive: [1] -13.8% | [2] -36% | [3] -15.6% | [4] -24.6% | [5] -21.6% | [6] -14.8%
